# Test results published in PubChem BioAssay (Tox21).
# “And” between values parts separate entries of the source, which are not always exact repeats. Identical values can stand only once. Values without a mark were called inactive. Results filed as inconclusive are left out. Entries that show only a call come without a potency. The source made the active and inactive calls. Unless noted, the call rests on the fitted dose curve; in most records, active means well fitted curve in the direction sought with a large enough effect in the repeat runs; inconclusive means weak or mixed curves; inactive means no such curve, though single readings can be large; an effect the other way counts as inactive or inconclusive.
# Tests used:
# [1] = Caspase-3/7 induction in HepG2 cells by small molecules, qHTS assay (AID 1346978); further: nearly all actives have a fitted effect of over 15% in size
# In short: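 Wild-type HepG2 cells, 2,000/well, settled 5 hr at 37 C and 5% CO2, then compound-treated for 17 hr; caspase-3/7 activity read by luminescent Caspase-Glo 3/7 after 30 min at room temperature.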
# [2] = Caspase-3/7 induction in CHO-K1 cells by small molecules, qHTS cell viability counter screen (AID 1346979); further: nearly all actives have a fitted effect of over 35% in size; further: potency means the concentration at half of the fitted maximal effect
# In short: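 Cytotoxicity counter screen run in parallel with the caspase-3/7 assay: CHO-K1 cells, 16hr compound treatment at 37C, then CellTiter-Fluor for 1hr before fluorescence reading.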
# [3] = Caspase-3/7 induction in CHO-K1 cells by small molecules, qHTS assay (AID 1346980); further: nearly all actives have a fitted effect of over 15% in size
# In short: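 Wild-type CHO-K1 cells exposed to compounds for 17hr at 37 C, 5% CO2. Caspase-3/7 activity then measured by Caspase-Glo 3/7 luminescence after 30min at room temperature.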
# [4] = Caspase-3/7 induction in HepG2 cells by small molecules, qHTS cell viability counter screen (AID 1346981); further: nearly all actives have a fitted effect of over 30% in size; further: potency means the concentration at half of the fitted maximal effect
# In short: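 Wild-type HepG2 cells, 2,000/well, settled 5 hr at 37 C, 5% CO2 before compound addition. Viability read by CellTiter-Fluor fluorescence, reagent added after 16 hr compound exposure, then 1 hr at 37C, in the same wells as the caspase read.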
# [5] = biological target: Nuclear receptor subfamily 1 group I member 2 (Homo sapiens) (UniProt O75469); assay: Human pregnane X receptor (PXR) small molecule agonists, qHTS assay (AID 1346982); further: nearly all actives have a fitted effect of over 35% in size; further: potency means the concentration at half of the fitted maximal effect
# Chain of Nuclear receptor subfamily 1 group I member 2 (Homo sapiens) (O75469 whole entry, looked up): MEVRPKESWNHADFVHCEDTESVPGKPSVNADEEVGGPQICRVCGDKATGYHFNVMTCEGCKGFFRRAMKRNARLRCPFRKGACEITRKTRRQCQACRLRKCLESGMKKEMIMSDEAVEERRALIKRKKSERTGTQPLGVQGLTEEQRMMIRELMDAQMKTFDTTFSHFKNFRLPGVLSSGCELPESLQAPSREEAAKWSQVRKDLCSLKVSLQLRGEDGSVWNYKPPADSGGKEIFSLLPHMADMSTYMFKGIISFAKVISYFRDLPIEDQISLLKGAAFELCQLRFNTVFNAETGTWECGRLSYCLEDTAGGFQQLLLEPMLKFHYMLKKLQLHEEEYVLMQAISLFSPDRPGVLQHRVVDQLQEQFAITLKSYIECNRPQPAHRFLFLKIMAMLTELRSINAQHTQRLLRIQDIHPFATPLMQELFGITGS
# In short: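 PXR-Luc HepG2 reporter cells (CYP3A4-driven luciferase) in 5% charcoal-stripped FBS medium, plated 5 h before compound addition, then treated 24 h at 37C. Luciferase read by ONE-Glo luminescence after 30 min at room temperature.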
# [6] = biological target: Acetylcholinesterase (Homo sapiens) (UniProt P22303); assay: Acetylcholinesterase (AChE) small molecule antagonists: colormetric cell-based qHTS assay (AID 1347395; calls by dose curve; further: nearly all actives have a fitted effect of over 30% in size; further: potency means the concentration at half of the fitted maximal effect)
# Chain of Acetylcholinesterase (Homo sapiens) (P22303 whole entry, looked up): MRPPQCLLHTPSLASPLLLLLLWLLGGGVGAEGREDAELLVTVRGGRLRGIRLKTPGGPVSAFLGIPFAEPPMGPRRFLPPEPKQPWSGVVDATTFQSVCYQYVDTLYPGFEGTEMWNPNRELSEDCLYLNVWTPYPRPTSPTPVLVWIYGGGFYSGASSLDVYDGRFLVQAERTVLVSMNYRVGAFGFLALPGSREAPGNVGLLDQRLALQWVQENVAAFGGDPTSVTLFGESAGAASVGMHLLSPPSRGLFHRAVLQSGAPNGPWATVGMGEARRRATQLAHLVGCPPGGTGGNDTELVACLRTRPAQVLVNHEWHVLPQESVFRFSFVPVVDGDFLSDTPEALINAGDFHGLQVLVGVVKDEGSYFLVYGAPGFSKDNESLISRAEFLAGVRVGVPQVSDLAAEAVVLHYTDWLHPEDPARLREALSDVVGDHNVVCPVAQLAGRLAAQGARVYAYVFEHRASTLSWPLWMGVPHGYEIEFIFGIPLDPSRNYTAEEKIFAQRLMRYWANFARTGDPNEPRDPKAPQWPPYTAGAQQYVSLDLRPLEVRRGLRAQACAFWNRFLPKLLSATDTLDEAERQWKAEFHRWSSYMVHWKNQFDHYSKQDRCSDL
# In short: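 Cells (SH-SY5Y, 2,000 per well) are seeded and left overnight at 37 C. Compound is added for 30 min, then DTNB and acetylthiocholine for a further 90 min at 37 C before absorbance-based thiocholine detection.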
# [7] = biological target: Acetylcholinesterase (Homo sapiens) (UniProt P22303); assay: Acetylcholinesterase (AChE) small molecule antagonists: enzyme-based qHTS assay (AID 1347397; calls by dose curve; further: nearly all actives have a fitted effect of over 55% in size); details: Potency: AChE enzyme activity inhibition
# In short: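 Enzyme inhibition was scored from DTNB-detected thiocholine formed by recombinant human AChE acting on acetylthiocholine. The 30 min compound preincubation and 10 min substrate reaction were both run at room temperature, with DMSO as vehicle control.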
# [8] = biological target: Acetylcholinesterase (Homo sapiens) (UniProt P22303); assay: Acetylcholinesterase (AChE) small molecule antagonists: enzyme-based qHTS assay with human liver microsomes (AID 1347399; calls by dose curve; further: nearly all actives have a fitted effect of over 60% in size); details: Potency: qHTS inhibition
# In short: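 Recombinant human AChE (50 mU/mL in the enzyme mix) and human liver microsomes (0.25 mg/mL final) were preincubated with compound and NADPH (0.25 mg/mL final) for 30 min at 37 C. Acetylthiocholine/DTNB was then added; thiocholine was read colorimetrically after 10 min at room temperature.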
# [9] = biological target: Cytochrome P450 2D6 (Homo sapiens) (UniProt P10635); assay: Cytochrome P450 Family 2 Subfamily D Member 6 (CYP2D6) small molecule antagonists: luciferase reporter qHTS assay (AID 1671196); further: nearly all actives have a fitted effect of over 50% in size; further: potency means the concentration at half of the fitted maximal effect
# Chain of Cytochrome P450 2D6 (Homo sapiens) (P10635 whole entry, looked up): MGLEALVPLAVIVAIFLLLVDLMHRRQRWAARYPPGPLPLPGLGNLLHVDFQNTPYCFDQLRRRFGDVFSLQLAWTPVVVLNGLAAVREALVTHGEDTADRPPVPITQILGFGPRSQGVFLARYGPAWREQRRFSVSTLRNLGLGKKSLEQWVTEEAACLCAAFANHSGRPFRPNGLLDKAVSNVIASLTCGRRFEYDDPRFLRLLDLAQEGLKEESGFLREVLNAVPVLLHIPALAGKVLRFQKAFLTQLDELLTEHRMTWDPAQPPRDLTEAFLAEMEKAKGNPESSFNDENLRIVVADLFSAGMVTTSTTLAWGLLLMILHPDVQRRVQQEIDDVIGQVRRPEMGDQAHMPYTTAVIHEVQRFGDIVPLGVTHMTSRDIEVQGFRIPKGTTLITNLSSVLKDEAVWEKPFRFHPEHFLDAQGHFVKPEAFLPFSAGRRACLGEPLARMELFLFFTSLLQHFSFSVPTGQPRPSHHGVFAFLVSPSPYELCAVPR
# In short: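 Cell-free P450-Glo system: CYP2D6 with proluciferin substrate was pre-incubated with compound for 10 min, then reacted with NADPH regeneration for 1 h at room temperature. Luciferin product was detected after 20 min, and data were reported as relative luminescence units.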
# [10] = biological target: Cytochrome P450 2C19 (Homo sapiens) (UniProt P33261); assay: Cytochrome P450 Family 2 Subfamily C Member 19 (CYP2C19) small molecule antagonists: luciferase reporter qHTS assay (AID 1671197); further: nearly all actives have a fitted effect of over 65% in size; further: potency means the concentration at half of the fitted maximal effect
# Chain of Cytochrome P450 2C19 (Homo sapiens) (P33261 whole entry, looked up): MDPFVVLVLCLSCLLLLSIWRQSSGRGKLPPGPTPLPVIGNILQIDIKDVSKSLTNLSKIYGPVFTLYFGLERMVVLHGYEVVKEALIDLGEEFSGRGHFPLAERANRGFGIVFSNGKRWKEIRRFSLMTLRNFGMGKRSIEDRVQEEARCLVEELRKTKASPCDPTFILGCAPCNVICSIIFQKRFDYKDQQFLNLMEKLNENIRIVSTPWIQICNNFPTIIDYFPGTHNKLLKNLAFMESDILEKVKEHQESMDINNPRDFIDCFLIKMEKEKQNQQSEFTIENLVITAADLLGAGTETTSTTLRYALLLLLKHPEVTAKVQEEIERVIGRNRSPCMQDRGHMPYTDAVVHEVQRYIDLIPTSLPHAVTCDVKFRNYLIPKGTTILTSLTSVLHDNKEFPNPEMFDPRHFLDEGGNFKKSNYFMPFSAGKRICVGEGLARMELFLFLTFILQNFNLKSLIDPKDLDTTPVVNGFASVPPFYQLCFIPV
# In short: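 Compounds were tested on CYP2C19 activity via proluciferin conversion to luciferin. The 37C, 1 h reaction followed NADPH addition; detection reagent stopped it.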
# [11] = biological target: Cytochrome P450 2C9 (Homo sapiens) (UniProt P11712); assay: Cytochrome P450 Family 2 Subfamily C Member 9 (CYP2C9) small molecule antagonists: luciferase reporter qHTS assay (AID 1671198); further: nearly all actives have a fitted effect of over 50% in size; further: potency means the concentration at half of the fitted maximal effect
# In short: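 P450-Glo proluciferin substrate with CYP2C9 enzyme; 10 min RT preincubation, then NADPH regeneration 1 h at 37C; luciferin detection reagent 20 min RT, luminescence in relative luminescence units.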
# [12] = biological target: Cytochrome P450 1A2 (Homo sapiens) (UniProt P05177); assay: Cytochrome P450 Family 1 Subfamily A Member 2 (CYP1A2) small molecule antagonists: luciferase reporter qHTS assay (AID 1671199); further: nearly all actives have a fitted effect of over 50% in size; further: potency means the concentration at half of the fitted maximal effect
# Chain of Cytochrome P450 1A2 (Homo sapiens) (P05177 whole entry, looked up): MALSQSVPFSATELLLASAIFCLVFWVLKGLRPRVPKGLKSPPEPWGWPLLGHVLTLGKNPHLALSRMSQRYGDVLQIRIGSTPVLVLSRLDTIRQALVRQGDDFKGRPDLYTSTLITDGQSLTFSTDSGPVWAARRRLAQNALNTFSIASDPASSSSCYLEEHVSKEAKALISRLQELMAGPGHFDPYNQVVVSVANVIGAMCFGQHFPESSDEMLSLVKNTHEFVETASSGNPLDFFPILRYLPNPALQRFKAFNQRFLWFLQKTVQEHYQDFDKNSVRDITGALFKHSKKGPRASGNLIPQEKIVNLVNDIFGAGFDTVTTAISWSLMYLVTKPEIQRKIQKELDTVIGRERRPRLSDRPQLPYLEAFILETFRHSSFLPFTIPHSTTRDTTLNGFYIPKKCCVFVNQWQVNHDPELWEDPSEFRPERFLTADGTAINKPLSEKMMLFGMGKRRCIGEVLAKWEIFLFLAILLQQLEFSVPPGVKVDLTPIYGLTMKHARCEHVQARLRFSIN
# In short: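 P450-Glo CYP1A2 enzyme–proluciferin substrate mix with compound 10 min at room temperature, then NADPH regeneration 1 h at room temperature. Luciferin detection reagent added, luminescence read after 20 min; furafylline positive control.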
# [13] = biological target: Cytochrome P450 3A4 (Homo sapiens) (UniProt P08684); assay: Cytochrome P450 Family 3 Subfamily A Member 4 (CYP3A4) small molecule antagonists: luciferase reporter qHTS assay (AID 1671201); further: nearly all actives have a fitted effect of over 50% in size; further: potency means the concentration at half of the fitted maximal effect
# Chain of Cytochrome P450 3A4 (Homo sapiens) (P08684 whole entry, looked up): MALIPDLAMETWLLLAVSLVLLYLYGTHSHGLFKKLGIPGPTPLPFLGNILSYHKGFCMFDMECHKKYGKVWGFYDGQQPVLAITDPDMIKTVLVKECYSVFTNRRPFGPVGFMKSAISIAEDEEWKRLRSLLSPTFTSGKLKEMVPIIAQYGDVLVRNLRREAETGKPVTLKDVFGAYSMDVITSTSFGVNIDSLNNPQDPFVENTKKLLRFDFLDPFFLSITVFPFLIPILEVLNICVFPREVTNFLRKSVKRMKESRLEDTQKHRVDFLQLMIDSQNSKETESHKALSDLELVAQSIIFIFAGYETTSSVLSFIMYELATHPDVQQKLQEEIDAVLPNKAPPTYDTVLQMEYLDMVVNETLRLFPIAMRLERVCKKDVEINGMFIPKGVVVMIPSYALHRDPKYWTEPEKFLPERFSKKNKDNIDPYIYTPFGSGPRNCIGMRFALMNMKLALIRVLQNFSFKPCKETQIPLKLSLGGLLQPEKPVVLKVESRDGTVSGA
# In short: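 qHTS, 1536-well. CYP3A4 + proluciferin substrate, cpd 10 min RT → NADPH regen 1 h RT → detection reagent 20 min → luminescence (RLU). Ketoconazole positive control.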
# [14] = Human pregnane X receptor (PXR) small molecule agonists, qHTS cell viability counter screen (AID 1346977); further: nearly all actives have a fitted effect of over 50% in size; further: potency means the concentration at half of the fitted maximal effect
# In short: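 Cytotoxicity counter screen run in the same wells as the PXR luciferase assay, using PXR-Luc HepG2 cells in charcoal-stripped serum medium. Viability: CellTiter-Fluor fluorescence after 24hr compound treatment.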
# [15] = biological target: Acetylcholinesterase (Homo sapiens) (UniProt P22303); assay: Acetylcholinesterase (AChE) small molecule antagonists: fluorescence cell-based qHTS assay (AID 1347398; calls by dose curve; further: nearly all actives have a fitted effect of over 50% in size; further: potency means the concentration at half of the fitted maximal effect); details: Potency: AChE activity
# In short: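 Endogenous acetylcholinesterase of SH-SY5Y neuroblastoma cells is measured in situ. After overnight attachment and 30 min compound exposure, cells receive acetylthiocholine and Thiolite Green; fluorescence is read after 40 min at room temperature.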
# [16] = biological target: Voltage-gated inwardly rectifying potassium channel KCNH2 (Homo sapiens) (UniProt Q12809); assay: Human Ether-a-go-go-Related Gene (hERG) channel small molecule antagonists: fluorescence cell-based qHTS assay (AID 1671200); further: nearly all actives have a fitted effect of over 50% in size; further: potency means the concentration at half of the fitted maximal effect
# Chain of Voltage-gated inwardly rectifying potassium channel KCNH2 (Homo sapiens) (Q12809 whole entry, looked up): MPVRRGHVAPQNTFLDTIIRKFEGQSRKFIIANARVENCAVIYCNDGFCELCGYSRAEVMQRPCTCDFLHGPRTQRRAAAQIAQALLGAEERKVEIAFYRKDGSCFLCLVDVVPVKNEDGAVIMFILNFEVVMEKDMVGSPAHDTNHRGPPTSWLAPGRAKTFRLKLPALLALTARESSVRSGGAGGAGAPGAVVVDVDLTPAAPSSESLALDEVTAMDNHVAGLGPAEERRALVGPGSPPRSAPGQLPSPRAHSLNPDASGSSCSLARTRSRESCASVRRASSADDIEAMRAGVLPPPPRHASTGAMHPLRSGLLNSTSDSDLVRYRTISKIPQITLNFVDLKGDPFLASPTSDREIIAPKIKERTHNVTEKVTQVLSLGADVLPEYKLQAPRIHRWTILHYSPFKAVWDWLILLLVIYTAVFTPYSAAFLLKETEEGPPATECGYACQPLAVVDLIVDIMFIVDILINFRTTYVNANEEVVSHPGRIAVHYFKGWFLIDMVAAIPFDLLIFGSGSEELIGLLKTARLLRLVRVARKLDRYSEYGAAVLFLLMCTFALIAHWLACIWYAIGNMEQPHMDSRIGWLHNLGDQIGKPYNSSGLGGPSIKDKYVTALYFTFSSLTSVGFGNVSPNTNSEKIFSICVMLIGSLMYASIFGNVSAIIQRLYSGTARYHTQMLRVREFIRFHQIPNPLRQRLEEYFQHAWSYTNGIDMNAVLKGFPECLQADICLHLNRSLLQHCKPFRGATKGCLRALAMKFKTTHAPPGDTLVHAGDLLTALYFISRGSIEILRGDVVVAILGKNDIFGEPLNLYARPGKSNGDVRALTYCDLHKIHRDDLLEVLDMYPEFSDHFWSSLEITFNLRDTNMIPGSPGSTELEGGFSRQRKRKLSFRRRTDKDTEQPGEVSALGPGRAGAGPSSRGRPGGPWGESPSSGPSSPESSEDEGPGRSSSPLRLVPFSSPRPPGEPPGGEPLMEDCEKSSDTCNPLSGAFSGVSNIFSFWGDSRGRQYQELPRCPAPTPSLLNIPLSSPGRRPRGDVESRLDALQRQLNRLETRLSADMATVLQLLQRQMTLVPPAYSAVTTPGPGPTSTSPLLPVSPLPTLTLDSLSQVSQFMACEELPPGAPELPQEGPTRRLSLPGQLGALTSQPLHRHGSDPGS
# In short: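 Fluorescence at 540 nm emission (480 nm excitation) was recorded kinetically for 2 min at 1-second intervals once the thallium-containing stimulus reached cells previously loaded with FluxOR II dye.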
# [17] = biological target: Nuclear receptor subfamily 1 group I member 2 (Rattus norvegicus) (UniProt Q9R1A7); assay: Rat pregnane X receptor (rPXR) activation by small molecules, qHTS assay (AID 1346983); details: rPXR luciferase reporter cells, One-Glo luminescence, 24 h; max activation: active compounds read high; further: nearly all actives have a fitted effect of over 20% in size
# Chain of Nuclear receptor subfamily 1 group I member 2 (Rattus norvegicus) (Q9R1A7 whole entry, looked up): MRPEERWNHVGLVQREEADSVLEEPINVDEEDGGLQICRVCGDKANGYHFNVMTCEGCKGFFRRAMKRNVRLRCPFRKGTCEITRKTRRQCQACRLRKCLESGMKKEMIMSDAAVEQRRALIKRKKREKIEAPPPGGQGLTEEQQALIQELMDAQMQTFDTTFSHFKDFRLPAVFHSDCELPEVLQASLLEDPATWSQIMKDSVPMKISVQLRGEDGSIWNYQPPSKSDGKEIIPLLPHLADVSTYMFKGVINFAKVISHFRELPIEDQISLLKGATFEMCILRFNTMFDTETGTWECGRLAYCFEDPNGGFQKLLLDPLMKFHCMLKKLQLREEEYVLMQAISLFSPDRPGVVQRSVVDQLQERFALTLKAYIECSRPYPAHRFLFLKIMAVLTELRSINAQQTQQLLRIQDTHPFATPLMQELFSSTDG
# In short: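 Cell-based rPXR activation assay: rPXR cells, 2,000 per well, rested 5hr at 37 C, then exposed to compounds in DMSO for 24 hr at 37 C. Luciferase activity read by One-Glo luminescence after 30 min at room temperature.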
SMILES,Potency [1],Potency [2],Potency [3],Potency [4],Potency [5],Potency [6],Potency [7],Potency [8],Potency [9],Potency [10],Potency [11],Potency [12],Potency [13],Potency [14],Potency [15],Potency [16],max activation [17]
COP(=S)(OC)Oc1cc(Cl)c(I)cc1Cl,inactive,inactive,inactive,inactive,inactive,inactive,inactive,inactive,inactive,2.24 µM (active),3.99 µM (active),12.6 µM (active),20 µM (active),,,,
Clc1cccc(SC2CCNCC2)n1,inactive,inactive,inactive,inactive,,inactive,inactive,inactive,,,,,,inactive,inactive,inactive,
O=S(=O)(O)C(F)(F)C(F)(F)C(F)(F)C(F)(F)F,inactive,54.5 µM (active),inactive,,inactive,inactive,inactive,inactive,,,17.9 µM (active),,,,inactive,inactive,
CCOP(=O)(OCC)Oc1ccc([N+](=O)[O-])cc1,inactive,inactive,inactive,inactive,,,,,1.61 µM (active) and 1.59 µM (active),,64 µM (active),32.1 µM (active) and 31.7 µM (active),inactive,inactive,,inactive,
O=C(Nc1ccccc1)Nc1ccnc(Cl)c1,inactive,48.6 µM (active),inactive,,30.6 µM (active),,inactive,inactive,39.9 µM (active),35.6 µM (active),10 µM (active),20 µM (active),,43.3 µM (active),inactive,inactive,
CCOC(=O)C(Cl)C(C)=O (centres undefined),inactive,inactive,inactive,inactive,inactive,,inactive,inactive,inactive,,inactive,inactive,inactive,inactive,,inactive,
C/C=C/C=O,inactive,inactive,inactive,inactive,inactive,inactive,inactive,inactive,,,,,inactive,inactive,inactive,inactive,
CN(C)c1ccc(N(C)C)cc1,inactive,,inactive,inactive,,40 µM (active),,inactive,,,20.1 µM (active),40 µM (active),35.7 µM (active),,40 µM (active),inactive,
O=C(N[C@H](c1ccccc1)[C@@H]1CN2CCC1CC2)c1c(Cl)ccc(C(F)(F)F)c1Cl,inactive,78.1 µM (active),inactive,55.3 µM (active),inactive,,,,2.56 µM (active),,,inactive,,49.3 µM (active),,39.5 µM (active),
CC1C(=O)C[C@]2(C(C)C)C[C@H]12 (some centres undefined),inactive,,inactive,inactive,,inactive,inactive,inactive,34.5 µM (active),,,,inactive,inactive,inactive,inactive,
ClCC(Br)CBr (centres undefined),inactive,inactive,inactive,inactive,inactive,inactive,inactive,inactive,inactive,,,,inactive,inactive,inactive,inactive,
CC(C)N(CCC(C(N)=O)(c1ccccc1)c1ccccn1)C(C)C (centres undefined),inactive,inactive,inactive,inactive,,inactive,inactive,inactive,,,,,,inactive,inactive,,-7.32%
CC(c1ccc(O)cc1)(c1ccc(O)cc1)c1ccc(O)cc1,inactive,68.6 µM (active),inactive,,68.6 µM (active),inactive,inactive,inactive,71 µM (active),28.3 µM (active),10 µM (active),inactive,31.7 µM (active),,inactive,inactive,
C=COC(C)=O,inactive,inactive,inactive,inactive,inactive,,inactive,inactive,,inactive,inactive,41.3 µM (active),inactive,inactive,inactive,inactive,
C=CCN1CC[C@]23c4c5ccc(O)c4O[C@H]2C(=O)CC[C@@]3(O)[C@H]1C5,inactive,inactive,inactive,inactive,,,,,,,,,,inactive,,inactive,-2.21% and -3.34%
